Most compounds without a hit are left out; they make up all but 3.4% or so of the library.
GalR3 antagonist = blocks the human galanin receptor 3; HEK293 GalR3-CNG cAMP membrane potential fluorescence; galR3 body fused to GalR1 C-terminus; 360,000 tested, 0.44% active; inhibition, % at 3 µM; O60755;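 active = inhibition above the screen-wide average plus 3 SD, cut at about 13% in these data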;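 note: forskolin and galanin both at EC90 stimulate the cells; cAMP rise reported by CNG channel membrane potential dye signal; 0% = forskolin plus galanin with DMSO and 100% = forskolin alone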
Target sequence (O60755 1-299 limits assumed): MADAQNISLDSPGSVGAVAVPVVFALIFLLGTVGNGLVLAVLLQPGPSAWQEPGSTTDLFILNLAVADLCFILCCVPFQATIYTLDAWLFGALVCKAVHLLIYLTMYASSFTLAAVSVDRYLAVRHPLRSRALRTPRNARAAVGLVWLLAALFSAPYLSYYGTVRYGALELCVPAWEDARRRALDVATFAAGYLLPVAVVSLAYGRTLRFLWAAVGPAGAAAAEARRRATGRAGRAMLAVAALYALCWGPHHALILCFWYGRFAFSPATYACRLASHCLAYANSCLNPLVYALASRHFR
Cardio protect = protects H9c2 cardiomyocytes from peroxide injury. H2O2 injury protection, ATPLite, 2 h. AID 588492. 360,000 tested, 0.63% active. protection from H2O2 cell death, % at 20 µM;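 active = compounds giving at least 50% protection of heart cells from peroxide-induced death in the single-dose screen, raw or plate-pattern-corrected value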;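 note: 0% = DMSO wells with peroxide and 100% = DMSO wells without peroxide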
Gli-Sufu antag = antagonists of Gli-Sufu signaling; Sufu-KO-LIGHT fibroblasts, Gli luciferase reporter luminescence; inhibition, % at 5 µM; 340,000 tested, 0.74% active; AID 588413;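 active = inhibition above about 55%, limit read from the data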;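 note: 0% = DMSO-treated cells and 100% = wells with medium but no cells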
FXN GAA850 act = frataxin GAA850 promoter activation | activation, % at 6 µM | 360,000 tested, 0.56% active | HEK293 lucGAA850 FXN promoter luciferase reporter, 24 h; percent of 10 µM SAHA response;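 active = activation above the average of all compounds screened plus 3 SD, cutoff fixed separately per campaign, cut at about 7.5% in these data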;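 note: 0% = DMSO wells and 100% = 10 µM SAHA wells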
SMARCA2 act = activators of SMARCA2 function | MG213 cells, MMTV-luciferase reporter, dexamethasone, overnight | activation, % at 9.1 µM | 370,000 tested, 1% active | AID 652017; in the data active = activation above about 7.8%;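 note: 0% = vehicle wells and 100% = reference activator wells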
COUP-TFII inh = NR2F2 (human) inhibition, primary screen. P24468. HEK293T NGFI-A luciferase reporter, luminescence. inhibition, % at 8.6 µM. 370,000 tested, 0.7% active;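 active = inhibition above a per-plate cutoff, mean inhibition of test wells between control levels plus 3 SD, cut at about 38% in these data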;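 note: cells cotransfected with COUP-TFII expression vector driving the NGFI-A reporter; 0% = median of COUP-TF2 test wells and 100% = reporter-only cells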
SMARCA2 conf = confirmation of SMARCA2 (BRM) function activators; MG213 cells, MMTV-luciferase with dexamethasone, luminescence, overnight; MG213 cells expressing E1A, Rb sequestered; DMSO wells 0%, reference activator 100%; activation, % at 9.1 µM; 3,500 tested, 30% active; shares compounds with SMARCA2 act;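 active = activation above its plate's cutoff, the mean activation of tested wells plus 3 SD, cut at about 7.9% in these data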
VP16 Luc act = GAL4-VP16 reporter activation counter-screen; shares compounds with SMARCA2 act; HEK293 GAL4-VP16 pG5luc reporter, luciferase luminescence; scaled: DMSO wells 0%, SAHA wells 100%; activation, % at 9.1 µM; 3,500 tested, 41% active; AID 686939;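 active = activation above the solvent-only control well mean plus 3 SD, averaged across control plates, cut at about 5.2% in these data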
Numbers without * were called inactive; x = no result shown.

SMILES	GalR3 antagonist	Cardio protect	Gli-Sufu antag	FXN GAA850 act	SMARCA2 act	COUP-TFII inh	SMARCA2 conf	VP16 Luc act
COc1ccc(NC(=O)COC(=O)c2ccc(S(=O)(=O)N(C)c3ccccc3OC)cc2)cc1	-4	6	-9	-1	0	17	x	x
Cc1cc(C)cc(C(=O)NCC(=O)OCC(=O)N2CCCC2)c1	-5	0	x	0	8.5*	0	0	1
CCCCn1nnnc1C(c1ccc(OC)cc1)N1CCN(C/C=C/c2ccccc2)CC1 (centres undefined)	-6	-1	x	x	-3	-6	x	x
CCOc1ccc(NC(=O)CCn2nc(C)c(S(=O)(=O)N3CCCCC3)c2C)cc1	0	-4	-9	0	-3	4	x	x
COC(=O)C1(C(=O)OC)c2ccccc2N(S(=O)(=O)c2ccc(C)cc2)C1CC(=O)c1ccccc1 (centres undefined)	-6	x	x	x	-3	8	x	x
NC(Cc1ccccc1)c1csc(NC(=O)Nc2ccccc2Oc2ccccc2)n1 (centres undefined)	-3	-23	x	4	-7	5	x	x
O=C(CSc1nnc(-c2cccs2)o1)c1cccs1	-3	0	-22	4	8.0*	-33	12*	7.0*
N#Cc1ccccc1OCC(=O)Nc1ccc2c(c1)OCO2	1	-13	x	1	9.0*	-39	18*	7.6*
O=C(NCCc1ccccc1)C1Cc2c(-c3ccccc3Oc3ccccc3)ccnc2O1 (centres undefined)	-7	-8	x	-3	0	11	x	x
Cc1ccc(-c2cn(-c3ccccc3)c(SCC(N)=O)n2)cc1C	-4	-2	9	4	9.8*	-83	3	6.6*
CCN(CC)c1ccc(/C=C2/C(=O)c3ccc(C(=O)O)cc3C2=O)cc1	-6	-14	-12	5	1	-15	x	x
COc1ccc(-c2coc3cc(O)ccc3c2=O)cc1O	-5	-11	-7	3	8.0*	-54	13*	11*
c1cnc2ccc(C(c3nnnn3C3CCCCC3)N3CCN4CCCC4C3)cc2c1 (centres undefined)	1	9	5	-1	-2	24	x	x
CC(C)[C@@H](C(=O)OCC(=O)Nc1ccc2c(c1)OCO2)N1C(=O)c2ccccc2C1=O	-2	-12	-5	1	-3	10	x	x
COc1cc(OC)cc(-c2nc3ccccc3s2)c1	-8	-7	-23	3	8.2*	-31	11*	5
COc1ccc2c(c1)c(C(=O)N/N=C/c1ccccc1Cl)c(C)n2C	-1	-3	-7	0	-2	3	x	x
C=CCn1c(O)c(N=NC(=S)Nc2cccc(OC)c2)c2ccccc21	-13	39	45	-1	10*	8	-1	3
O=C(Nc1ccc(Br)cc1Cl)c1cnccn1	-7	-1	-10	5	9.4*	1	12*	4
CC(=O)Oc1ccc(C2=Cc3ccc(OC(C)=O)cc3OC2C)cc1 (centres undefined)	3	-6	30	3	8.2*	-29	8.0*	6.5*
C(=N\Nc1nc(-c2ccccc2)cs1)/c1cccnc1	-8	23	-73	1	1	-19	x	x
COc1cccc(CNS(=O)(=O)c2c(C(=O)N3CCCCCC3)c(C)n(C)c2C)c1	-4	-2	-13	0	9.8*	5	0	-1
Cc1ccnc(NC(=O)CNC(=O)c2ccc(C)s2)c1	-4	3	-36	2	9.8*	-42	4	6.7*
Cc1ccc(-c2cc(-c3nnc4sc(COc5ccccc5)nn34)[nH]n2)cc1	x	x	x	x	-5	-8	x	x
N#Cc1cnc2sc3ccccc3n2c1=N	-4	-7	-59	7	9.5*	-39	9.2*	7.0*
N[C@@H](CO)c1nnc([C@H](Cc2ccc(O)cc2)NC(=O)C2CCNCC2)o1	-2	22	-11	0	1	-2	x	x
SMILES	GalR3 antagonist	Cardio protect	Gli-Sufu antag	FXN GAA850 act	SMARCA2 act	COUP-TFII inh	SMARCA2 conf	VP16 Luc act
CCCCCCC(=O)NC1CCCCN(Cc2ccc(Cl)cc2)C1=O (centres undefined)	x	x	x	x	-3	8	x	x
CCOc1ccc(CNC(=O)CCCn2nc(CC)n3c(cc4occc43)c2=O)cc1	1	1	12	0	-2	8	x	x
Nc1nc2cc(S(=O)(=O)NC3=NCCCCC3)ccc2s1	-5	-6	4	3	9.8*	-2	-2	0
O=C(CSc1nnc(-c2ccncc2)n1CC1CCCO1)Nc1cccc(O)c1 (centres undefined)	-3	0	-6	-3	8.3*	6	-1	0
COc1ccc(Cl)cc1NC(=O)CN(C)C(=O)Cn1c(=O)oc2ccccc21	-2	0	-2	1	1	-9	x	x
O=C(c1ccc(-c2cc(Cl)ccc2Cl)o1)N1CCOCC1	12	-4	-10	6	8.8*	-18	3	2
CC(NC(=O)CCSCc1ccccc1F)c1ccccc1 (centres undefined)	-12	0	-18	3	12*	-20	3	4
CCOC(=O)[C@]12CCCC=C1N(CCCOC)C(=O)[C@@H]2CC(=O)N1CCCCC1	x	x	x	x	-1	2	x	x
Cc1cc(SCC(=O)c2ccc3c(c2)OCO3)nc2ccccc12	-5	-3	0	1	-1	10	x	x
c1ccc(OCc2nc(-c3cccs3)no2)cc1	-6	-9	-66	4	11*	-36	9.2*	6.6*
Cc1cc2cc(C#N)c(N3CCN(S(C)(=O)=O)CC3)nc2cc1C	4	4	0	3	9.1*	4	2	2
CC(C)N(Cc1cn(Cc2ccccc2)nn1)S(=O)(=O)c1ccc(F)cc1Br	x	x	x	x	8.7*	2	-2	0
CC(=O)N1CCN(c2ccnc3cc(Cl)ccc23)CC1	-3	-2	9	0	11*	8	-1	-1
COc1ccc2cc(C#N)c(SCC(=O)NNC(=O)Cc3ccccc3)nc2c1	-3	3	-27	0	9.1*	-2	1	1
CC(C)c1ccc(C(=O)CN2C(=O)NC3(CCc4ccccc43)C2=O)cc1 (centres undefined)	-6	-5	1	3	11*	-19	3	0
Cc1ccnc(N(C(=O)c2cccs2)C(=O)c2cccs2)c1	-5	-21	-59	5	11*	-54	8.3*	6.8*
Cn1c(SCCc2ccccc2)nnc1-c1ccco1	x	x	x	x	9.4*	-34	6	5
